Screening data deposited in PubChem by National Center for Advancing Translational Sciences (NCATS).
Most compounds without a hit are left out; they make up all but 19% or so of the library.
HT1080-NT tox: qHTS for induction of synthetic lethality in tumor cells producing 2HG: qHTS for the HT-1080-NT fibrosarcoma cell line; HT-1080-NT fibrosarcoma viability, CellTiter-Glo ATP luminescence, 48 h; Potency, µM (titrated, usually from 46.1 µM), most hits filed as cytotoxic; 1.6% of 360,000 active;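 further: NT is the 2HG producing partner of a matched IDH1 knockdown line; nearly all actives have a fitted effect of over 55% in size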
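Read-out is CellTiter-Glo luminescence after 10 minutes at room temperature, following 48 hours' compound treatment of HT-1080-NT cells (750 cells/well, RPMI, 5% FBS, 37 degrees C).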
DT40 TDP1 CPT: qHTS for Inhibitors of human tyrosyl-DNA phosphodiesterase 1 (TDP1): qHTS in cells in presence of CPT | chicken DT40 Tdp1-/-;hTDP1 cells + 20 nM CPT, ATP luminescence, 48 h | 12% of 420,000 active | Potency, µM (top dose mostly 46.2 µM), hits mostly inhibitors | AID 686979, 2013; further: nearly all actives have a fitted effect of over 55% in size
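Cell growth measured by CellTiter-Glo luminescence after a minimum 48 h, 37 C compound exposure with 20 nM CPT in Tdp1-knockout DT40 cells stably expressing hTDP1, seeded 400/well; qHTS titration format.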
KB-3-1 tox: qHTS assay for MDR1-selective chemotherapeutics: Primary screen using the parental adenocarcinoma cell KB-3-1; KB-3-1 viability, CellTiter-Glo ATP luminescence, 72 h; Potency, µM (series often up to 46.1 µM), actives largely listed as cytotoxic; 1.4% of 400,000 active; AID 1347075, 2019; further: nearly all actives have a fitted effect of over 60% in size
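72 h, 37 °C compound treatment of KB-3-1 parental cells; CellTiter-Glo added, 10 min, luminescence read. Data corrected against DMSO-only plates and normalized before curve fitting.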
DT40 TDP1 no CPT: qHTS for Inhibitors of human tyrosyl-DNA phosphodiesterase 1 (TDP1): qHTS in cells in absence of CPT. Potency, µM (doses to about 46.2 µM), actives largely listed as inhibitors. 15% of 420,000 active. DT40 Tdp1-/- hTDP1 cells, no CPT, ATP luminescence, 48 h. AID 686978, 2013; further: nearly all actives have a fitted effect of over 55% in size
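Stably hTDP1-transfected Tdp1-null chicken DT40 cells were treated with library compounds minus camptothecin and grown for at least 48 hr at 37 °C, after which cellular ATP was quantified by luminescence.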
HT1080 IDH1KD tx: qHTS for induction of synthetic lethality in tumor cells producing 2HG: qHTS for the HT-1080-IDH1KD cell line; HT-1080 IDH1 knockdown viability, ATP luminescence, 48 h; Potency, µM (doses to about 46.1 µM), hits mostly cytotoxic; 2% of 360,000 active
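Luminescent ATP read-out (CellTiter-Glo, 10 min at room temperature) after 48 h compound exposure at 37 °C gave viability of IDH1-knockdown HT-1080 cells. Activity was normalised to DMSO and cell-free wells, then fitted as concentration-response curves.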
KB-V1 cytotox: qHTS assay for MDR1-selective chemotherapeutics: Primary screen using the drug-selected MDR subline cells KB-V1. KB-V1 MDR cells viability, CellTiter-Glo, 72 h. Potency, µM (highest dose often 46.1 µM), actives largely listed as cytotoxic. 3.4% of 400,000 active; further: nearly all actives have a fitted effect of over 60% in size
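Cytotoxicity toward P-gp-expressing KB-V1 cells was determined as loss of CellTiter-Glo luminescence after 72 h at 37 degrees C. Compounds were tested in quantitative HTS format across a concentration range, with curves fitted to normalized data.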
Hits are given with their value; - = inactive; ? = inconclusive; . = no result given; [ ] = dose if it differs, or a comment. The call rests on the fitted dose curve; in most records, active means well fitted curve in the direction sought with a large enough effect; inconclusive means small, poorly fitted or top-dose-only effect, or another doubt; inactive means no such curve, though single readings can be large; an effect the other way counts as inactive or inconclusive.

SMILES	HT1080-NT tox	DT40 TDP1 CPT	KB-3-1 tox	DT40 TDP1 no CPT	HT1080 IDH1KD tx	KB-V1 cytotox
O=C1c2ccccc2C(=O)N1c1cccc2cccnc12	-	-	-	-	-	-
Cc1nn(-c2ccccc2)c(C)c1/C=N\N1CCN(c2ccc(Cl)cc2)CC1	-	18µM	?	10µM	-	?
O=C(c1c(F)cccc1F)N(C1CCCCC1)C1CCCCC1	-	?	-	18µM	-	-
CCOc1ccc(OCC)c(NC(=O)C2COc3ccccc3O2)c1 (configuration not stated)	-	-	-	-	-	20.6µM
O=C(NC(c1ccc(Cl)cc1)c1ccsc1)C1CCN(Cc2cccc(C(F)(F)F)c2)CC1 (configuration not stated)	-	4.1µM	-	4.1µM	-	?
CCOC(=O)c1cc(OC)c2cccc(CN3CCCC(C)(C(=O)NCCOC)C3)c2c1 (configuration not stated)	-	9.2µM	-	6.5µM	?	-
CC1(C)CC2CC(C)(CN2S(=O)(=O)c2ccc(F)cc2F)C1 (configuration not stated)	-	?	-	5.8µM	-	?
C[C@@H]1OC(OC2CC[C@@]3(C)C(CC[C@@]4(C)C3CC=C3C5CC(C)(C)CC[C@]5(C(=O)OC5OCC(O)[C@@H](O)[C@@H]5OC5O[C@@H](C)[C@H](O[C@H]6OC(CO)C(O)C(O)C6O)C(O)C5O)C(O)C[C@@]34C)C2(C)C)C(O)C(O)[C@H]1OC1OCC(O)C(O)[C@H]1O (some centres not stated)	.	15µM	.	?	.	.
O=C(/C=C\c1cn(-c2ccccc2)nc1-c1ccc2c(c1)OCCO2)N1CCOCC1	-	?	-	10µM	-	?
COc1ccccc1NC(=O)N1CCN(c2cc(-c3ccccc3)nc3ncnn23)CC1	-	4.61µM	?	4.11µM	-	-
O=C(/C=C/c1cccs1)c1ccco1	-	-	-	?	-	-
COc1ccccc1NS(=O)(=O)c1cccc(NC(=O)Cc2cccs2)c1	-	?	-	26µM	-	?
O=C(c1cc(COc2ccc(F)cc2Cl)on1)N1CCC(c2ccncc2)CC1	-	6.51µM	-	6.51µM	?	4.11µM
N#Cc1ccccc1/C=N/Nc1nc(-c2ccccc2)c2cc(Br)ccc2n1	-	?	-	?	-	-
Cc1ccc(S(=O)(=O)NNc2ccccc2)cc1	-	-	-	-	-	-
Cc1cn([C@H]2C[C@H](O)[C@@H](CNCc3cccc(OC4CCCC4)c3)O2)c(=O)[nH]c1=O	-	-	-	-	-	-
Cc1ccccc1-c1cnc(C(O)c2cccc(C)c2C)[nH]1 (configuration not stated)	?	?	-	?	-	-
COc1ccc(S(=O)(=O)N2CCN(C)CC2)cc1	-	-	-	-	-	-
CC(C)=CCCC(C)CN1CCC(N2CCC(C(=O)N3CCCC3)CC2)CC1 (configuration not stated)	-	?	-	16µM	?	-
CCOC(=O)c1ccc(NC(=S)N(CCCN2CCN(CC)CC2)Cc2cccs2)cc1	-	?	-	18µM	?	-
COc1ccc(C(=O)Nc2ccc(C(=O)N3CCCCC3)cc2)cc1OC	-	-	-	-	-	?
CCC(c1nnnn1C1CCCCC1)N(Cc1ccco1)Cc1cc2ccc(OC)cc2[nH]c1=O (configuration not stated)	?	?	?	16µM	?	?
COc1ccc(-c2cccc(NC(=O)c3ccco3)c2)nn1	-	?	-	26µM	-	-
O=C(COc1ccccc1-c1ccccc1)N/N=C/c1ccc2ccccc2c1	?	1.2µM	1.3µM	0.92µM	1.2µM	?
CCC(C)Nc1nc(N)c([N+](=O)[O-])c(NC2CCCCC2)n1 (configuration not stated)	-	?	-	?	-	-
O=C(CC[C@H]1O[C@@H](n2cnc3c(NC(=O)c4ccccc4)ncnc32)[C@H](O)[C@@H]1O)NCc1nc2ccccc2[nH]1	?	-	-	-	-	-
